Results reported in ChEMBL document CHEMBL3988442, “University of Dundee, Small-Polar-MMV Screening Library” (2021).
For some assays here: Potency and affinity values are given separately.

How the values were obtained:
Design in all cases: scale not given: direction of the effect not stated beside the values
[1] = biological target: Protein translocase subunit SecA (Escherichia coli (strain K12)) (UniProt P10408); assay: Assay to Identify E. coli SecA ATPase Inhibitors; assay type: functional; settings: 30 µM
[2] = biological target: T1, Ubiquitin-activating enzyme e1, putative (Leishmania donovani (strain BPK282A1)) (UniProt E9BSI1); assay: Leishmania donovani Ubiquitin Activating Enzyme (LdE1); assay type: functional; settings: 30 µM
T1 sequence (whole entry): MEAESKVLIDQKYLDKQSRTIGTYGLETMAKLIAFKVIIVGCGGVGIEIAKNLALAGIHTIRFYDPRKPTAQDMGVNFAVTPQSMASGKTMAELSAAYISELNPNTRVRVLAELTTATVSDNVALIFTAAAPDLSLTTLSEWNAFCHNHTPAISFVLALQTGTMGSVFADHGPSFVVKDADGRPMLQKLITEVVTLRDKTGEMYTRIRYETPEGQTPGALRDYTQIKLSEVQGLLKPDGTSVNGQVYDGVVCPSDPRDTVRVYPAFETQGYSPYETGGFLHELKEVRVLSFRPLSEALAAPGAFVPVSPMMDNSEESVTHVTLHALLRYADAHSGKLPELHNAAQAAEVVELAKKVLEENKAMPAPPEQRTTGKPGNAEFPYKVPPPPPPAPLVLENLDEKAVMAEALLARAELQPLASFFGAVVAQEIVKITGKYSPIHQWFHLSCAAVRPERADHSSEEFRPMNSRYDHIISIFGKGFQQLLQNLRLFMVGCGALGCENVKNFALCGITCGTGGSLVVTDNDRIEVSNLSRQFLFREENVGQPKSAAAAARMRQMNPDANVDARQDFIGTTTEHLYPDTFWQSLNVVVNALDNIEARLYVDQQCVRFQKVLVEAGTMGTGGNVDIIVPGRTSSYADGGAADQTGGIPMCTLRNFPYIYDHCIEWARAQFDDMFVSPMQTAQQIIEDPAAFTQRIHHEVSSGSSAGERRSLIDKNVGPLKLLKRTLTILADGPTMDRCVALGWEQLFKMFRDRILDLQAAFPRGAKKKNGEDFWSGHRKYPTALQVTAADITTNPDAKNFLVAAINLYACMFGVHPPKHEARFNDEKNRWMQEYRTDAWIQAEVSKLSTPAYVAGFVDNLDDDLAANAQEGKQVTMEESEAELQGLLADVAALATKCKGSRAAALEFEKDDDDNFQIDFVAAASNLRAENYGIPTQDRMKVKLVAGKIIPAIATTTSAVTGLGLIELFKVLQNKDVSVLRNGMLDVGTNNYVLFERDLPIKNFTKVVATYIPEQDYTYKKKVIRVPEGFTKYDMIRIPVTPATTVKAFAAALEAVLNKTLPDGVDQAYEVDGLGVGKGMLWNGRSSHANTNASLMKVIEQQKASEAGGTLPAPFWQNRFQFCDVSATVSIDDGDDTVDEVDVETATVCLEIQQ

[3] = biological target: AMP-activated protein kinase, AMPK (Homo sapiens) (UniProt P54646+O43741+P54619+Q9UGJ0+Q9Y478+Q13131+Q9UGI9); assay: AMP-dependent Kinase enzyme assay. An in vitro enzyme assay that detects ADP turnover that is directly proportional to AMPK activity. This uses naive AMPK that is activated during the assay with MK-8722; assay type: functional; settings: 30 µM
[4] = biological target: Sialic acid-binding Ig-like lectin 9 (Homo sapiens) (UniProt Q9Y336); assay: Hs-Siglec9 ALPHAscreen SOP 20170721; settings: 10 µM
[5] = test system: Trypanosoma cruzi; assay: Trypanosoma cruzi phosphomannomutase and mannose-1-phosphate guanylyltransferase assay; assay type: functional; settings: 10 µM
[6] = biological target: T2, Arginase-2, mitochondrial (Homo sapiens) (UniProt P78540); assay: in vitro enzyme assay to detect the production of urea directly proportional to the activity of Arginase II; assay type: functional; settings: 33.3 µM; further: in the data most compounds retested in dose-response had high values
T2 sequence (whole entry): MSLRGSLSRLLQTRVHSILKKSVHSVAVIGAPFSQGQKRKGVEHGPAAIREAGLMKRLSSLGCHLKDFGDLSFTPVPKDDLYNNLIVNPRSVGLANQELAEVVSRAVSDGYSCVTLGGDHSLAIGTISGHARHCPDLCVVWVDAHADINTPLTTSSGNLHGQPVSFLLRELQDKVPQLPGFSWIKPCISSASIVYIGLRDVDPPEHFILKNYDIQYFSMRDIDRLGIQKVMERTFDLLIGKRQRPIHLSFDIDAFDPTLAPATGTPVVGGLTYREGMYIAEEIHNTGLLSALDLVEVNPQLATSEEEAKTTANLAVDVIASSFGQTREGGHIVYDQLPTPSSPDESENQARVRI

[7] = biological target: T3, Proteasome subunit beta (Trypanosoma cruzi) (UniProt O96673); assay: Trypanosoma cruzi proteasome chymotrypsin-like activity (TcProtChymo) assay.; further: in the data most compounds retested in dose-response had high values; assay type: functional; settings: 9.37 µM
T3 sequence (whole entry): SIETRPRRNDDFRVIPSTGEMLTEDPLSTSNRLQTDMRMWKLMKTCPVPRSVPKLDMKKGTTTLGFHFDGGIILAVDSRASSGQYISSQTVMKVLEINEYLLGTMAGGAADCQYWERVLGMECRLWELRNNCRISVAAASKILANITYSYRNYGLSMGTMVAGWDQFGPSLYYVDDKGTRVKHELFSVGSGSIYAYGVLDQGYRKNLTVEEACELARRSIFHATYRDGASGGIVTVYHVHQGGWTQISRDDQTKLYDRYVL

[8] = species on record: Homo sapiens; assay: To identify inhibition of the IFN signalling (Jak-Stat) pathway via expression of an eGFP reporter gene under the control of an IFN-stimulated response element (ISRE) containing MxA promoter.; assay type: functional; settings: 30 µM
[9] = biological target: T4, Tyrosyl-tRNA synthetase, putative (Trypanosoma cruzi (strain CL Brener)) (UniProt Q4DSP6); assay: Trypanosoma cruzi tyrosyl tRNA synthetase (TcYRS) _High Tyrosine SOP; assay type: functional; settings: 30 µM; further: in the data most compounds retested in dose-response had high values
T4 sequence (whole entry): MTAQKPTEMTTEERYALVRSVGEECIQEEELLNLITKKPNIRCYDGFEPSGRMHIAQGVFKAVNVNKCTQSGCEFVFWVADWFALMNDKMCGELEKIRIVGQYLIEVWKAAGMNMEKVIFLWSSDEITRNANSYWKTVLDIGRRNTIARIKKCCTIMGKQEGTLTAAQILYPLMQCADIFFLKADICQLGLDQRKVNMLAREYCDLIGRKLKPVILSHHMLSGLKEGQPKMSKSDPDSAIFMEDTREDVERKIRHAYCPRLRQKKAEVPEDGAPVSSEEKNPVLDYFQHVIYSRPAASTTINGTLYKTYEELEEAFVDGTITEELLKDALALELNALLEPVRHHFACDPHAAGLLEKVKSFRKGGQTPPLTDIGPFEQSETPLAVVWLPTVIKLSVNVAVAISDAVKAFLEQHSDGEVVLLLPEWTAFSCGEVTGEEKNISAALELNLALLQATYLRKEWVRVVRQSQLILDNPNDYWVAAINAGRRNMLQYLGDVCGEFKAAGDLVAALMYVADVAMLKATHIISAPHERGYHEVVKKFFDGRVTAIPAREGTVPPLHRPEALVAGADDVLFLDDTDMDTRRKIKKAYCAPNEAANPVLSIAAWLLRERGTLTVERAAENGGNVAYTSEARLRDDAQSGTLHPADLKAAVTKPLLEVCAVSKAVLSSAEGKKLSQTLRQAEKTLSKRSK

[10] = biological target: T4, Tyrosyl-tRNA synthetase, putative (Trypanosoma cruzi (strain CL Brener)); assay: Trypanosoma cruzi tyrosyl tRNA synthetase (TcYRS) SOP; assay type: functional; settings: 30 µM
[11] = biological target: Chromo domain-containing protein 1 (Saccharomyces cerevisiae (strain ATCC 204508 / S288c) (Baker's yeast)) (UniProt P32657); assay: ScCHD-1 Enzyme Inhibition Assay; assay type: functional; settings: 30 µM; further: in the data most compounds retested in dose-response had high values
Chain of Chromo domain-containing protein 1 (Saccharomyces cerevisiae (strain ATCC 204508 / S288c) (Baker's yeast)) (P32657 whole entry, the tested form may be a part): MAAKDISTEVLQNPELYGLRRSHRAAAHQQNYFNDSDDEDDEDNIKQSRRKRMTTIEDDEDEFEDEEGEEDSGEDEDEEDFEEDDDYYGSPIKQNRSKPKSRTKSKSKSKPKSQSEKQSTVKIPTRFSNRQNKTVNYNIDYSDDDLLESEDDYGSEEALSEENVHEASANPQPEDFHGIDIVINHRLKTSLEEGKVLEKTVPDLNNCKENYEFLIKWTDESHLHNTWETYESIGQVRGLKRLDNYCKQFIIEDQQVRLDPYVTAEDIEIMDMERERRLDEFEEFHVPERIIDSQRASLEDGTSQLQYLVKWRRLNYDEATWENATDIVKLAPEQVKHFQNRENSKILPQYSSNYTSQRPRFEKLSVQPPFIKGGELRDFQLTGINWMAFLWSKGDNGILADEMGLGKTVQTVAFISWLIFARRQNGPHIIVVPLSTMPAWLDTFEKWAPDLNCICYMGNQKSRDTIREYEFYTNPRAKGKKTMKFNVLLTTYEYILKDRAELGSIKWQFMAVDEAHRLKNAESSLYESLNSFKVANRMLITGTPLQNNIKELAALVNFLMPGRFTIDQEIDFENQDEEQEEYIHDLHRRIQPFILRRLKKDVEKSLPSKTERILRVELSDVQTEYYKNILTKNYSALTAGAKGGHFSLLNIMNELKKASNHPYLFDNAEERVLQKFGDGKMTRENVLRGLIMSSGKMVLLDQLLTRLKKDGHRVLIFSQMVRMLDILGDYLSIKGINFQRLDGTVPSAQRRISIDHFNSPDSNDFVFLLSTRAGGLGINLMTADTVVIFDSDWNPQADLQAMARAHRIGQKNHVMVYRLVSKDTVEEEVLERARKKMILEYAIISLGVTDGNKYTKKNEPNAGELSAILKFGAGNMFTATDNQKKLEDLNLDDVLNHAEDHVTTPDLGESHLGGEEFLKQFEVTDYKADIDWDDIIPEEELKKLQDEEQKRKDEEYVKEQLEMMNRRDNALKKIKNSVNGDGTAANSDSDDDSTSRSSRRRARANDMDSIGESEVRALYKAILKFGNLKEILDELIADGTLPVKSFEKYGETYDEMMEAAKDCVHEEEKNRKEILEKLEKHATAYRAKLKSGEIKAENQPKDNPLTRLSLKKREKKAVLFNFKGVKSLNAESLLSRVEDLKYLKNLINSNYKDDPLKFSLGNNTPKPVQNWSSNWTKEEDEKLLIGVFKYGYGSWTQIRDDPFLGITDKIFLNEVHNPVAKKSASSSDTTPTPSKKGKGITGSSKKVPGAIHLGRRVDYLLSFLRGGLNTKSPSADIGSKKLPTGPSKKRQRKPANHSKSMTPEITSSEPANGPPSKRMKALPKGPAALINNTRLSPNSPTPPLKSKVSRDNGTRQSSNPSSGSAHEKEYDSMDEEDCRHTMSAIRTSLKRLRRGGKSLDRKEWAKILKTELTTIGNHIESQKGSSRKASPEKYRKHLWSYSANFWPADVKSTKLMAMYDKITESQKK

Chain of Sialic acid-binding Ig-like lectin 9 (Homo sapiens) (Q9Y336 whole entry): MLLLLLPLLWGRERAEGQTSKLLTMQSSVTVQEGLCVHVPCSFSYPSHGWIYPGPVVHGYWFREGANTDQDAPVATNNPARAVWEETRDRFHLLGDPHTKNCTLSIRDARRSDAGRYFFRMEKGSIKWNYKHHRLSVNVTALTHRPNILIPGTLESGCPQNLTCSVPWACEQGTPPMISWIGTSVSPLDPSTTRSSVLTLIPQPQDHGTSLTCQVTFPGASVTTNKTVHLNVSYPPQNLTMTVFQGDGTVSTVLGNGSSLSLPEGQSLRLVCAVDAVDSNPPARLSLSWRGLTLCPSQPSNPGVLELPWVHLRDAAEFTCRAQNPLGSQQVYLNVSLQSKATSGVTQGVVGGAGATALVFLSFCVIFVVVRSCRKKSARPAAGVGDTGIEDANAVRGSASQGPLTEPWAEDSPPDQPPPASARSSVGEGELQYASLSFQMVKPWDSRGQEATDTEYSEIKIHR
Chain of Protein translocase subunit SecA (Escherichia coli (strain K12)) (P10408 whole entry): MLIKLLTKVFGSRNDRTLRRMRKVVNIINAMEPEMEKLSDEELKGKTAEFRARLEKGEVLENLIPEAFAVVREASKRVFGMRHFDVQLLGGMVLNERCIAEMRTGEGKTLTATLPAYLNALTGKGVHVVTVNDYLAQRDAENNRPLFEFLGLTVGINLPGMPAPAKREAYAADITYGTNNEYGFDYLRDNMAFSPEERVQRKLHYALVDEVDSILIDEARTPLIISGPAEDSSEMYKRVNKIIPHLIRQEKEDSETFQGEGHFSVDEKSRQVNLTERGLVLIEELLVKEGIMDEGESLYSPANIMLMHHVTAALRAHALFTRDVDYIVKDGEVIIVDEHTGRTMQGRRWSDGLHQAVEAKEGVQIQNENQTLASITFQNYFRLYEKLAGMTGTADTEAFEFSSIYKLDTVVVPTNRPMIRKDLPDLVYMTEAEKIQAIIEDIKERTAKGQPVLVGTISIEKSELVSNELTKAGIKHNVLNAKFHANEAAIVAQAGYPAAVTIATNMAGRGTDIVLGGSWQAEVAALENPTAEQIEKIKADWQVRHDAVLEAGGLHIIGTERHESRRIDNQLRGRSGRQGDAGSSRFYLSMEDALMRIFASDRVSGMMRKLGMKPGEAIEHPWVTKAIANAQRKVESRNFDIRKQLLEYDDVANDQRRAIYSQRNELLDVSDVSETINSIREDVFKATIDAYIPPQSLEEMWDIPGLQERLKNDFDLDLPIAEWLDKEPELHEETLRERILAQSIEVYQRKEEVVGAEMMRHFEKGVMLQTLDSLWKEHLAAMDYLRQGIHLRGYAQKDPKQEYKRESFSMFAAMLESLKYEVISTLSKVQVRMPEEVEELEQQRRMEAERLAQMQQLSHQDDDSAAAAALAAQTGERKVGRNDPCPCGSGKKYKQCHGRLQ

Compound	Percent Effect [1] [%]	Percent Effect [2] [%]	Percent Effect [3] [%]	Percent Effect [4] [%]	Percent Effect [5] [%]	Percent Effect [6] [%]	Percent Effect [7] [%]	Percent Effect [8] [%]	Percent Effect [9] [%]	Percent Effect [10] [%]	Percent Effect [11] [%]
CCc1nc(C2CCCN2CC(=O)Nc2c(C)n[nH]c2C)no1 (stereo unspecified)	1.31	-2.6	-3.26	6.7	-5.62	5.34	3.38	16.5	1.94	7.32	-0.363
CC(C)N(C)C(=O)C1=NOC2(CCN(C(=O)c3ccccn3)C2)C1 (stereo unspecified)	3.88	2.74	-0.462	5.09	-5.95	-3.59	17.9	5.05	5.21	16.1	2.42
CC(C)NC(=O)c1nnn(-c2cccc(C(F)(F)F)c2)c1N	-2.18	-4.17	-2.65	-0.424	6.51	-4.86	4.04	11.5	0	0	-1.24
CN1C(=O)C[C@@H]2[C@@H]1CCN2C(=O)c1ccc[nH]1	-5.79	-2.74	1.46	3.04	-1.59	-3.99	10.7	17.1	1.04	6.17	0.233
CN(C)C1CCN(C(=O)NCc2ccccc2Cn2cncn2)CC1	-2.11	10.8	-1.1	10.9	7.72	6.19	12.2	18.3	7.94	17.1	-1.22
CN1CCCN(C(=O)c2ccc3c(c2)nc(N2CCOCC2)n3C)CC1	-0.416	4.17	-3.77	-0.695	-3.6	-0.883	18.2	21.6	2.1	2.56	-1.63
CCN(CC)C(CNC(=O)c1ccc(S(C)(=O)=O)cc1)c1ccco1 (stereo unspecified)	-2.81	2.7	6.63	-6.01	3.91	-2.5	14.8	8.16	8.91	11	3.77
c1csc(CN2C[C@@H]3OCCN(CC4CCCO4)[C@@H]3C2)c1 (stereo partly specified)	-3.09	5.48	-0.633	5.1	-1.39	-1.2	10.2	4.94	5.21	16.1	1.15
CCc1ncnc2c1CCN(Cc1ccccn1)CC2	-1.83	-1.33	-3.43	-1.27	-5.11	-11.4	0	-11.7	-3.17	-5.13	-3.62
CSCC(=O)N1CCCC(n2ccnc2C(C)C)C1 (stereo unspecified)	-0.321	15.8	-1.19	-13.5	-6.63	5.4	6.01	-1.49	8.37	18.5	-9.2
Clc1ccc(-n2cc(CNC3CCc4ncnn4C3)cn2)cc1 (stereo unspecified)	-0.3	1.27	7.38	3.29	-2.36	1.5	10.6	7.5	2.08	10.1	-1.43
CC(=O)NC1CCCN(C(=O)Nc2cnc3c(cnn3C(C)C)c2)C1 (stereo unspecified)	-3.14	16.2	0.9	4.02	-4.55	-1.29	12.2	5.99	7.92	23.2	-5.36
Cc1cccc(NC2CCN(C(=O)Nc3cc(C)on3)CC2)n1	-3.9	12.7	-3.67	8.79	5.57	0.76	1.39	-22.6	4.43	16.5	-8.82
COCCCNC(=O)CCn1nc(C)c2ccccc21	-3.61	6.67	0.569	3.25	-6.09	-6.16	15	2.4	3.17	2.56	-8.28
CCc1n[nH]c(C2CN(CC(=O)NCCc3ccsc3)CCO2)n1 (stereo unspecified)	-2.71	5.48	-4.4	11.2	5.09	4.09	1.42	4.97	1.07	5	-5.13
O=C(NCC(O)c1cccs1)c1cccc(Cl)c1 (stereo unspecified)	-0.149	13.7	3.83	0.22	3.72	7.27	25.6	13.3	6.45	17.5	-6.71
